Measurements taken from ChEMBL document CHEMBL3988442, “University of Dundee, Small-Polar-MMV Screening Library” (2021).
Values joined by “and” are separate entries in the source; they are usually repeats but may differ in a detail not shown here. Equal entries are not always repeated. In all, about 38,000 compounds went through this assay and about 1,200 (3.2%) showed an effect of 50% or more. The median lay at about -58%. The sample holds strong results, similar compounds and a random draw of the others, so the mix is not that of the screen.

System: Plasmodium falciparum
Assay: Calibr Malaria Delayed Death Assay SOP
Type: functional, organism-based
Design: scale not given: in the data most compounds retested in dose-response had high values
Settings: concentration 4.99e-06 (unit not given; other assays of the set use mol/L)

`O=C1N(Cc2cccc(F)c2F)CCCC1(O)CNCc1ccccn1` (stereo not drawn) was tested, and the “Percent Effect” value was 0.3162%.
With `Cc1ccc(CNC(=O)C2=NOC3(CCCNC3)C2)cc1` (stereo not drawn) the “Percent Effect” value was -11.58%.
With `CC(C)N1CCOC(Cc2nn3c(Cc4ccccc4)nnc3s2)C1` (stereo not drawn) the “Percent Effect” value was -78.89%.
In the case of `CC1CN(C)c2ccccc2CN1C(=O)c1cc(C#N)cn1C` (stereo not drawn), the “Percent Effect” value is reported as -35.84%.
For `CCn1nc(C)c(C(=O)N2C[C@@H](CN(C)C)[C@@H](CO)C2)c1C`, the “Percent Effect” value (4.99 µM) was -17.38% and -19.57%.
With `Cc1ccc(-c2cn[nH]c2C2CCCN(c3cc(N)ncn3)C2)cc1` (stereo not drawn) the “Percent Effect” value was -38.82%.
In the case of `CN(C)c1ccc(C(CNS(=O)(=O)c2cccs2)N2CCCC2)cc1` (stereo not drawn), the “Percent Effect” value is reported as 52.34%.
With `CC(C)[C@@H]1CN(Cc2ccsc2)C[C@H]1NS(=O)(=O)N(C)C` the “Percent Effect” value was 65.02%.
With `COc1cccc(OC)c1CN1CC(=O)N(c2ccc(C)cc2)CC1C` (stereo not drawn) the “Percent Effect” value was 75.45%.
In the case of `COc1ccc(CN2CC(=O)N(c3ccc(C)cc3)CC2C)cc1O` (stereo not drawn), the “Percent Effect” value is reported as -98.66%.
In the case of `O=C1CC(CNc2cncc(Br)c2)c2ccccc2N1` (stereo not drawn), the “Percent Effect” value is reported as 9.989%.
For `Cc1n[nH]cc1C(=O)NCc1cccnc1N1CCc2ccccc2C1`, the “Percent Effect” value was 75.05%.
In the case of `CCc1noc(C(C)N(C)CC(=O)Nc2cccc(C)c2C)n1` (stereo not drawn), the “Percent Effect” value is reported as -134.7%.
With `Cn1c(-c2cc3n(n2)CCCN(CC(=O)O)C3)nc2ccccc21` the “Percent Effect” value was -285%.
In the case of `O=C(Nc1ccccn1)C1CCN(Cc2cccc3c2OCCO3)CC1`, the “Percent Effect” value is reported as -6.102%.
For `Cc1cc(N2CCCN(c3ccnc(C)c3)CC2)ccn1`, the “Percent Effect” value was -92.15%.
In the case of `Cc1ccc(Cn2c(=O)[nH]c3csnc3c2=O)cc1`, the “Percent Effect” value is reported as -6.005%.
With `CC(=O)Nc1ccc(-c2ccccc2CCN)cc1` the “Percent Effect” value was -117.7%.
`Cc1c(CN2CCCC(C(=O)Nc3ccccc3)C2)cc(C#N)n1C` (stereo not drawn) was tested, and the “Percent Effect” value was 39.8%.
For `CC(C)c1nncn1CCNC(=O)c1ccc(Cl)cc1O`, the “Percent Effect” value was -118.9%.
With `COCC1CN(Cc2ccoc2)Cc2nn(CC3CC3)cc21.O=C(O)C(F)(F)F` (stereo not drawn) the “Percent Effect” value was -62.03%.
In the case of `COc1ccc(Br)c(NC(=O)NCc2cnn(C)c2)c1`, the “Percent Effect” value is reported as -45%.
With `O=C(NC1CC1)N1CCc2ncc(CN3CCOCC3)n2CC1.O=C(O)C(F)(F)F` the “Percent Effect” value was -16.42%.
`Cc1cc(NC(=O)Cc2ccc3c(c2)OCO3)n(C)n1` was tested, and the “Percent Effect” value was -77.02%.
With `Cc1ncc(CNC(=O)N(CCCO)C2CCc3ccccc32)s1` (stereo not drawn) the “Percent Effect” value was -63.88%.
In the case of `CO[C@H]1CCN(Cc2cnn(C)c2)[C@@H]2CN(Cc3ccncc3)C[C@H]12.O=C(O)C(F)(F)F.O=C(O)C(F)(F)F.O=C(O)C(F)(F)F`, the “Percent Effect” value is reported as -72.72%.
With `CCOCC(O)CN1CCN(C(=O)c2ccccc2Cl)CC1` (stereo not drawn) the “Percent Effect” value was -98.46%.
`CCC(C)NC(=O)NCCC(=O)N1CCN(c2ccccn2)CC1` (stereo not drawn) was tested, and the “Percent Effect” value was -19.73%.
With `CC(O)CN1CCC(CNCc2cccc(C(F)(F)F)c2)CC1` (stereo not drawn) the “Percent Effect” value was 82.43%.
`O=C(O)C(F)(F)F.O=C(O)C(F)(F)F.O=C(O)CN1CCC(F)(F)C2(CCN(c3ccccc3)C2)C1` (stereo not drawn) was tested, and the “Percent Effect” value was 66.58%.
With `OCC1COCCN(Cc2cc(C3CCCCC3)no2)C1` (stereo not drawn) the “Percent Effect” value was -120.4%.
For `Cc1ccccc1CNCC(O)c1ccc(OC(C)C)cc1` (stereo not drawn), the “Percent Effect” value was 92.11%.
For `Cc1cc(C)n(C2CN(CC(=O)N(C)Cc3cnn(C)c3)C2)n1`, the “Percent Effect” value was -103.6%.
For `Cc1ncsc1C(=O)OCC1CCN(c2ccccc2)C1` (stereo not drawn), the “Percent Effect” value was 9.637%.
With `CC(Cn1cccn1)NC(=O)N1CCN(Cc2cccnc2)CC1` (stereo not drawn) the “Percent Effect” value was -145.3%.
For `CC(O)CN1CCC(CNCc2cccc(C(N)=O)c2)CC1` (stereo not drawn), the “Percent Effect” value was -77.28%.
`CCOC(=O)N[C@H]1C[C@@H](C(=O)NCCc2cccc(Cl)c2)N(C)C1` was tested, and the “Percent Effect” value was -112.6%.
For `CC(C)c1nccc(-c2nccn2CCS(C)(=O)=O)n1`, the “Percent Effect” value was -2.25%.
In the case of `CO[C@@H]1CCN(Cc2ccccn2)[C@@H]2CN(Cc3ccco3)C[C@@H]21.O=C(O)C(F)(F)F.O=C(O)C(F)(F)F.O=C(O)C(F)(F)F`, the “Percent Effect” value is reported as 81.61%.
For `CS(=O)(=O)C1CCN(S(=O)(=O)Cc2cccc(F)c2)CC1`, the “Percent Effect” value was -94.28%.
For `Cc1cc(NC(=O)Cc2ccccc2O)c[nH]c1=O`, the “Percent Effect” value was -29.46%.
In the case of `COCCC(=O)N(Cc1ccccn1)Cc1ccccc1C`, the “Percent Effect” value is reported as -111.9%.
For `Cc1cc(N2CCC(O)CC2)nc(C)n1`, the “Percent Effect” value was -73.43%.
With `CC(NCCc1nccn1Cc1ccccc1)c1ccsc1` (stereo not drawn) the “Percent Effect” value was 82.98%.
For `Cc1cc(F)ccc1-n1cc(O)c(C(N)=O)n1`, the “Percent Effect” value was -184.1%.
With `CC(O)CCN(C)S(=O)(=O)Cc1ccc(Br)cc1` (stereo not drawn) the “Percent Effect” value was -27.23%.
`Cc1nc(C)c(C)c(N2CCC(O)(c3ccc(F)cc3)CC2)n1` was tested, and the “Percent Effect” value was -9.23%.
For `COCC1c2c(cnn2C)CCN1C(=O)c1cscn1.O=C(O)C(F)(F)F` (stereo not drawn), the “Percent Effect” value was -119.3%.
`Cl.Cn1cccc1C(=O)N1CCc2c(CNS(C)(=O)=O)cncc2C1` was tested, and the “Percent Effect” value was -73.02%.
In the case of `CC(=O)Nc1ccc(CNCC(O)c2ccccc2)cc1` (stereo not drawn), the “Percent Effect” value is reported as 6.789%.
For `Clc1cc(CN2CCCC(Cn3cncn3)C2)c2ncccc2c1` (stereo not drawn), the “Percent Effect” value was 36.9%.
In the case of `Cc1cc(CN2CCC(C3CCN(CCc4ccccc4)C3)CC2)[nH]n1` (stereo not drawn), the “Percent Effect” value is reported as 35.64%.
With `Cc1noc(C(C)C)c1C(=O)NCC(c1ccsc1)N(C)C` (stereo not drawn) the “Percent Effect” value was 17.17%.
With `Cc1c(CN2CC[C@@H](N3CCC(O)CC3)[C@H](O)C2)[nH]c2ccc(F)cc12` the “Percent Effect” value was -24.81%.
With `Cc1ccc(C(=O)N2CC(Oc3ccccc3C)C2)s1` the “Percent Effect” value was -70.19%.
For `COc1ccc(CN2CCC(C(N)=O)CC2)cc1SC(F)(F)F`, the “Percent Effect” value was 63.84%.
`Cn1cc(N2CCC3(CCCN(C(=O)c4ccnn4C)C3)C2=O)cn1` (stereo not drawn) was tested, and the “Percent Effect” value was -100.5%.
With `CN1C(Cn2cccn2)C[C@@H]2CN(Cc3nccs3)CC[C@@H]21` (stereo partly drawn) the “Percent Effect” value was -108.4%.
In the case of `CCc1ncc(CN2CCC(CCc3ccccc3)CC2)cn1`, the “Percent Effect” value is reported as 5.724%.
In the case of `COc1ccc(C)cc1NC(=O)Nc1cnc(N2CCCC2)nc1`, the “Percent Effect” value is reported as -31.15%.
With `CN(C)c1nc2c(c(NCc3cc(O)ncn3)n1)CCCC2` the “Percent Effect” value was 89.31%.
`COc1ccc(N2CCN(Cc3noc(CC(C)C)n3)C(C)C2=O)cc1` (stereo not drawn) was tested, and the “Percent Effect” value was -89.75%.
For `Cc1ccc(CN2CC[C@H]3CO[C@H](CN(C)C)[C@H]3C2)o1`, the “Percent Effect” value was -9.526%.
With `CC1CCN(CCNC(=O)c2sccc2C2CC2)CC1` the “Percent Effect” value was -42.92%.
`c1ccc(CCCN2CC(n3cccn3)C2)cc1` was tested, and the “Percent Effect” value was -65.67%.
`Cc1cc(CN2C[C@@H]3COC[C@@H](C(=O)N4CCCCO4)[C@@H]3C2)no1.O=C(O)C(F)(F)F` was tested, and the “Percent Effect” value was -37.6%.
`COCCN(C)C[C@@H]1CN(C(=O)NC2CCCCC2)C[C@@H]1CO` was tested, and the “Percent Effect” value was -45.61%.
For `CCc1nc(C2CCCN2C(=O)CCCn2cccn2)no1` (stereo not drawn), the “Percent Effect” value was -167.4875%.
With `CCc1ccsc1C(=O)NC(C#N)CC(C)C` (stereo not drawn) the “Percent Effect” value was -81.49%.
For `COCCN1CCN(CC(O)c2ccc(C(F)(F)F)cc2)CC1` (stereo not drawn), the “Percent Effect” value was 6.899%.
`Cc1cnn(CCNCC(=O)NCCOc2ccc(Cl)cc2)c1` was tested, and the “Percent Effect” value was -0.9504%.
For `COCCN(C/C=C/c1ccccc1)Cc1nccs1`, the “Percent Effect” value was -11.48%.
With `O=C(CN1CCS(=O)(=O)CC1)NCc1ccccc1F` the “Percent Effect” value was -87.27%.
With `CCn1ccnc1CN(C)C1CCCN(CCc2ccccc2)C1` (stereo not drawn) the “Percent Effect” value was 76.22%.
With `Cn1nc(CN2CCCCC2)c2c1CN(C(=O)c1ccoc1)C2` the “Percent Effect” value was 14.54%.
With `Cc1noc(C)c1CN1C[C@H](OCC2CC2)[C@H]2COC[C@H]21.O=C(O)C(F)(F)F` the “Percent Effect” value was -59.49%.
For `OC(COCc1cccs1)Cn1cc(Cl)cn1` (stereo not drawn), the “Percent Effect” value was -34.56%.
`COc1cc2c(cc1CN1C[C@@H](CN3CCOCC3)[C@@H](CO)C1)CCC2` was tested, and the “Percent Effect” value was 19.43%.
In the case of `Cc1c(Cl)cccc1S(=O)(=O)N1CCC2(CC1)OCCS2`, the “Percent Effect” value is reported as -126%.
For `CN(C)CCN(Cc1cccnc1)C(=O)c1ccn(-c2ccccc2)n1`, the “Percent Effect” value was 87.52%.
In the case of `CC(NCCn1cccn1)c1cc(F)ccc1F` (stereo not drawn), the “Percent Effect” value is reported as 0.142%.
`O=c1c(NCc2ccccn2)c(NCC(O)CN2CCOCC2)c1=O` (stereo not drawn) was tested, and the “Percent Effect” value was -115.3%.
In the case of `O=C(CCn1cccn1)NCC(c1cccs1)N1CCOCC1` (stereo not drawn), the “Percent Effect” value is reported as -64.96%.
With `COc1cc(C)c(S(=O)(=O)CC(=O)N(C)C2CC2)cc1OC` the “Percent Effect” value was -72.85%.
`Cc1nc(NC2(CN3CCCCC3)CCCCC2)c2cnn(C)c2n1` was tested, and the “Percent Effect” value was 54.86%.
For `O=C(O)C(F)(F)F.O=C(O)C(F)(F)F.c1cc2c(cc1CN1CC[C@H]3CO[C@H](CN4CCCC4)[C@H]3C1)OCO2`, the “Percent Effect” value was 77.9%.
`COc1ccc(N2CCN(C(=O)c3nc(Cl)sc3C(C)C)CC2)cc1` was tested, and the “Percent Effect” value was -116.1%.
With `CCC(CC)NC(=O)c1cccnc1N1CCCC1c1ccccn1` (stereo not drawn) the “Percent Effect” value was -135.6%.
`CC(C)NC(=O)[C@@H]1C[C@H]2NCC[C@H]2O1.Cl` was tested, and the “Percent Effect” value was -114.2%.
With `COc1ccc(Cn2cc(C(=O)N(C)Cc3ccn[nH]3)nn2)cc1` the “Percent Effect” value was -12.45%.
With `Cc1nc(CN2CCCC(N(C)Cc3c(C)noc3C)C2)no1` (stereo not drawn) the “Percent Effect” value was 57.32%.
For `CC(C)CC(NC(=O)c1ccn(C)c(=O)c1)c1cccs1` (stereo not drawn), the “Percent Effect” value was -80.8%.
For `Cc1cccc(C(=O)N(C)C2CCN(c3ccccn3)CC2)c1C`, the “Percent Effect” value was -82.1%.
For `Cn1cc(C2CCCN2C(=O)c2cnc(-c3ncccn3)s2)cn1` (stereo not drawn), the “Percent Effect” value was -23.4%.
In the case of `COc1ccc(F)cc1C(C)NC(=O)Cn1ccc(=O)n(C)c1=O` (stereo not drawn), the “Percent Effect” value is reported as -164.7%.
In the case of `COc1cccc2c1OCC(Cc1cc(C(N)=O)ccn1)C2` (stereo not drawn), the “Percent Effect” value is reported as -54.91%.
`Cc1nn(CCNS(=O)(=O)NCc2ccccc2)c(C)c1Cl` was tested, and the “Percent Effect” value was -125.5%.
In the case of `Cc1ccc(NC2CCN(C(=O)COc3cccc(F)c3)CC2)nn1`, the “Percent Effect” value is reported as -0.3434%.
In the case of `COc1ccc2c(c1)NC(=O)C2OC(=O)Cc1ccccc1C` (stereo not drawn), the “Percent Effect” value is reported as 10.16%.
For `Cc1ncc(CNCC(C)O)c2cc(C(=O)c3ccc(Br)cc3)oc12.Cl` (stereo not drawn), the “Percent Effect” value was 8.12%.
For `c1cc(N2CCC3(COCc4cnc(NCC5CC5)nc43)C2)ncn1` (stereo not drawn), the “Percent Effect” value was -14.49%.
For `CCCc1nc2c(c(C)c(C)n2Cc2ccccn2)c(N)c1CC`, the “Percent Effect” value was 58.37%.
`O=C(O)C(F)(F)F.O=C(O)C(F)(F)F.c1cc2c(cc1CN1C[C@@H]3COC[C@@H](N4CCCC4)[C@@H]3C1)OCO2` was tested, and the “Percent Effect” value was 41.71%.
